Results taken from PubChem BioAssay (NCI).
About 83,000 compounds went through this panel and 20% of them were active in at least one assay; those are over-represented in the sample as a whole.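 Single-concentration screen, 48 h exposure, 96-well plates. Endpoint: percent growth. Below 10 = active.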 Values without a mark were called inactive. Activity calls are given as the source filed them.

Key:
Assay in all cases: NCI-60 one-dose screen, 48 h (100 = growth as untreated, 0 = no growth, -100 = all killed)
[1] = tested on: SK-MEL-2 melanoma; conditions: 10 µM unless noted
[2] = tested on: SN12C renal; conditions: 10 µM unless noted
[3] = tested on: UO-31 renal; conditions: 10 µM unless noted
[4] = tested on: TK-10 renal; conditions: 10 µM unless noted
[5] = tested on: ACHN renal; conditions: 10 µM unless noted
[6] = tested on: CAKI-1 renal; conditions: 10 µM unless noted
[7] = tested on: A498 renal; conditions: 10 µM unless noted
[8] = tested on: MOLT-4 leukemia; conditions: 10 µM unless noted
[9] = tested on: SR leukemia; conditions: 10 µM unless noted
[10] = tested on: RPMI-8226 leukemia; conditions: 10 µM unless noted
[11] = tested on: OVCAR-8 ovarian; conditions: 10 µM unless noted
[12] = tested on: OVCAR-5 ovarian; conditions: 10 µM unless noted
[13] = tested on: OVCAR-4 ovarian; conditions: 10 µM unless noted
[14] = tested on: SK-OV-3 ovarian; conditions: 10 µM unless noted
[15] = tested on: IGROV1 ovarian; conditions: 10 µM unless noted
[16] = tested on: OVCAR-3 ovarian; conditions: 10 µM unless noted
[17] = tested on: HS 578T breast; conditions: 10 µM unless noted
[18] = tested on: NCI/ADR-RES ovarian; conditions: 10 µM unless noted
[19] = tested on: CCRF-CEM leukemia; conditions: 10 µM

SMILES | growth [1] | growth [2] | growth [3] | growth [4] | growth [5] | growth [6] | growth [7] | growth [8] | growth [9] | growth [10] | growth [11] | growth [12] | growth [13] | growth [14] | growth [15] | growth [16] | growth [17] | growth [18] | growth [19] [%]
N=C(c1ccccc1)N(Cc1ccccc1)Cc1ccccc1 | 85.4% | 98.8% | 72.6% | 106% | 93.7% | 89.8% | 96% | 86.3% | 64.8% | 94.4% | 97.9% | 86.3% | 84.9% | 98.1% | 67% | 110% | 113% | 99.8% | –
Cc1ccc(NC(=O)CCl)cc1Cl | 85.1% | 93.6% | 98.5% | 103% | 92.3% | 90.8% | 119% | 81.8% | 51.9% | 91% | 92.9% | 108% | 89.2% | 102% | 63.8% | 114% | 93.8% | 107% | –
CN(C)CCOC(=O)C(C)(C)C | 103% | 102% | 89.9% | 102% | 98.1% | 105% | 103% | 95.9% | 99.5% | 106% | 99.7% | 103% | 111% | 112% | 106% | 111% | 105% | 110% | –
CC[N+](C)(C)N | 108% | 104% | 89.8% | 100% | 110% | 95.4% | 121% | 104% | 93.8% | 101% | 98.3% | 111% | 102% | 109% | 111% | 114% | 108% | 109% | –
COc1ccc(-c2nnc(SCC(=O)Nc3ccc(C(=O)/C=C/c4cc(OC)c(OC)c(OC)c4)cc3)n2-c2ccccc2)cc1OC | -26.1% [100 µM] (active) | 31.8% [100 µM] | 67.5% [100 µM] | -42.5% [100 µM] (active) | 1.79% [100 µM] (active) | 1.67% [100 µM] (active) | -69.7% [100 µM] (active) | 44.5% [100 µM] | 75% [100 µM] | 16.7% [100 µM] | 15.9% [100 µM] | 19.2% [100 µM] | -49% [100 µM] (active) | -54.7% [100 µM] (active) | -36.1% [100 µM] (active) | -37% [100 µM] (active) | 4.23% [100 µM] (active) | 46% [100 µM] | –
COC(=O)c1cc(=O)nc(N/N=C/c2ccccc2O)s1 | 97.9% | 90.9% | 61.4% | 112% | 92.3% | 79% | 112% | 72.1% | – | 87.9% | 97.5% | 104% | 50.8% | 103% | 88.6% | 88.6% | 108% | 89.3% | –
COC(=O)c1c[n+]([O-])ccc1OC | 117% | 98.2% | 85.2% | 102% | 108% | 97.2% | 111% | -47.4% (active) | – | 111% | 110% | 117% | 123% | 106% | 107% | 113% | 109% | 105% | –
CC(=O)O.[In] | 98.4% | 109% | 88.4% | 100% | 104% | – | 112% | 99.9% | 93.4% | 102% | 102% | 105% | 114% | 103% | 106% | 116% | – | 107% | 85.4
